Source: a collection of fitness landscapes (doi:10.1016/j.celrep.2020.107928)
In all, about 81,000 sequences were measured (“one-hybrid fitness for binding NBS DNA”: median about -0.1, highest 2% from about 0.36 on). The sample holds the highest values, similar sequences and a random draw of the others, so the mix is not that of the screen.

B1: Caulobacter ParB omega fusion; a variant is named by its letters at X, in order, B8GW30 (parent)
chain: MESVVVGEPGMSEGRRGLGRGLSALLGEVDAAPAQAPGEQLGGSREAPIEILQRNPDQPRRTFREEDLEDLSNSIREKGVLQPILVRPSPDTAGEYQIVAGERAWRAAQRAGLKTVPIMVRELDDLAVLEIGIIENVQRADLNVLEEALSYKVLMEKFERTQENIAQTIGKSXSHVANXMRLLXLPDEVQSYLVSGELTAXHARAIAAAADPVALAKQIIEGGLSVRETEALARKAPNLSAGKSKGGRPPRVKDTDTQALESDLSSVLGLDVSIDHRGSTGTLTITYATLEQLDDLCNRLTRGI

Variants of: B1
Experiment: one-hybrid fitness for binding NBS DNA (the Noc-binding site; scaled: cognate 1, non-cognate 0); higher = stronger binding
Settings: with NBS DNA site
Method in brief: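 Fitness is the rescaled log change in variant-to-wild-type read ratio, measured by Illumina sequencing of plasmids before and after bacterial one-hybrid selection. The scale puts cognate at 1 and non-cognate at 0. Selection of Caulobacter ParB libraries, four specificity codons randomised, took place in E. coli USO with a HIS3 reporter, site 19 bp from the promoter, over 48 hours at 37°C on M9-minus-histidine with 0.1 mM IPTG and 5 mM 3-AT.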

Variant | one-hybrid fitness for binding NBS DNA
EPSE | ≤ 0.2
WYYR | ≤ 0.2
QNWS | ≤ 0.2
TTNM | ≤ 0.2
AGGD | ≤ 0.2
QTFS | 0.391
QTAH | 0.401
QTFN | ≤ 0.2
QTFK | ≤ 0.2
QTAM | 0.233
QTAN | 0.217
QTAS | 0.51
QTAP | ≤ 0.2
QTAD | ≤ 0.2
YQLR | ≤ 0.2
LRHP | ≤ 0.2
REPM | ≤ 0.2
TKNF | ≤ 0.2
SEEG | ≤ 0.2
RKKT | 0.691
RPVT | ≤ 0.2
RKVT | 0.512
RKKG | 0.227
RKVP | ≤ 0.2

Variant | one-hybrid fitness for binding NBS DNA
RKKQ | 0.242
ILKV | ≤ 0.2
VPFY | ≤ 0.2
NRFR | ≤ 0.2
KCAR | ≤ 0.2
DRFR | ≤ 0.2
KPAR | ≤ 0.2
KRAR | 0.541
KRFR | 0.469
STSG | ≤ 0.2
QRPV | ≤ 0.2
QAQV | ≤ 0.2
QAKV | 0.393
QKKV | 0.406
QCKV | 0.479
QRVV | 0.272
QRKV | 0.588
QKCV | ≤ 0.2
QKVV | ≤ 0.2
QAVV | ≤ 0.2
QPKV | ≤ 0.2
QLKV | 0.342
NHES | ≤ 0.2
WMIP | ≤ 0.2

Variant | one-hybrid fitness for binding NBS DNA
VPEL | ≤ 0.2
KIDS | ≤ 0.2
YGSP | ≤ 0.2
QMKV | 0.424
QIKV | 0.267
QTIV | ≤ 0.2
QTVV | ≤ 0.2
QMNV | ≤ 0.2
QMVV | ≤ 0.2
QSVV | ≤ 0.2
QSKV | 0.398
QHKV | 0.44
QTKV | 0.599
QHDV | ≤ 0.2
QHVV | ≤ 0.2
TFNG | ≤ 0.2
WQMG | ≤ 0.2
FYPI | ≤ 0.2
VPIG | ≤ 0.2
DNCR | ≤ 0.2
MCLS | ≤ 0.2
LFAP | ≤ 0.2
LAIW | ≤ 0.2
QSFA | ≤ 0.2

Variant | one-hybrid fitness for binding NBS DNA
QPFA | ≤ 0.2
QMAA | 0.339
QRAA | 0.617
QRFA | 0.494
QHAA | ≤ 0.2
QVCG | ≤ 0.2
AEFL | ≤ 0.2
MPNG | ≤ 0.2
KCHT | ≤ 0.2
KCST | ≤ 0.2
KRGH | ≤ 0.2
DRST | ≤ 0.2
KAET | ≤ 0.2
KRHT | 0.651
KPET | ≤ 0.2
KRET | 0.501
KRST | 0.573
KRGT | 0.537
KCGT | ≤ 0.2
KRHP | ≤ 0.2
LDCV | ≤ 0.2
DSPG | ≤ 0.2
EQLY | ≤ 0.2
TMSQ | ≤ 0.2

Variant | one-hybrid fitness for binding NBS DNA
VICL | ≤ 0.2
MMNR | ≤ 0.2
KCIT | ≤ 0.2
NRCT | ≤ 0.2
NRRT | ≤ 0.2
KRYT | 0.613
KRIT | 0.481
KRPT | 0.305
KCRT | 0.315
KRCT | 0.558
KRCD | ≤ 0.2
KCYT | ≤ 0.2
KRRT | 0.674
DRYT | ≤ 0.2
FRGT | ≤ 0.2
HAIS | ≤ 0.2
WVIG | ≤ 0.2
TARF | ≤ 0.2
LMCG | ≤ 0.2
PVMR | ≤ 0.2
SKSN | ≤ 0.2
CRIR | ≤ 0.2
HDNF | ≤ 0.2
TALC | ≤ 0.2

Variant | one-hybrid fitness for binding NBS DNA
MHTW | ≤ 0.2
KRWT | 0.669
NRWT | ≤ 0.2
KCLT | ≤ 0.2
KCQT | ≤ 0.2
KPWT | ≤ 0.2
KRQP | ≤ 0.2
KRQT | 0.513
KPLT | ≤ 0.2
KRLT | 0.469
ELNV | ≤ 0.2
NLKK | ≤ 0.2
FRPG | ≤ 0.2
HKCG | ≤ 0.2
PFLC | ≤ 0.2
RHYR | 0.387
RHHR | 0.447
RHPR | ≤ 0.2
RHRR | 0.656
RHWR | 0.256
RHQR | 0.448
RHLR | 0.329
RHIR | ≤ 0.2
RHHH | ≤ 0.2

Variant | one-hybrid fitness for binding NBS DNA
RHHP | ≤ 0.2
EMNR | ≤ 0.2
WDGG | ≤ 0.2
QAEP | ≤ 0.2
ADMS | ≤ 0.2
PVLV | ≤ 0.2
NCEV | ≤ 0.2
SRIS | ≤ 0.2
DRYY | ≤ 0.2
RHGP | ≤ 0.2
RHGR | 0.403
RHSH | ≤ 0.2
RHGH | ≤ 0.2
RHSD | ≤ 0.2
RHSR | 0.448
MNYT | ≤ 0.2
VDVI | ≤ 0.2
YLRS | ≤ 0.2
PAHQ | ≤ 0.2
SSQC | ≤ 0.2
FTTS | ≤ 0.2
SMHC | ≤ 0.2
QTIH | 0.221
QTCS | 0.495

Variant | one-hybrid fitness for binding NBS DNA
QTCN | ≤ 0.2
QPLS | ≤ 0.2
QTPS | 0.314
QSLS | 0.263
QTIP | ≤ 0.2
QTCP | ≤ 0.2
QTIS | 0.398
QTYS | 0.507
QCLS | 0.382
CPTM | ≤ 0.2
DVLM | ≤ 0.2
WVEG | ≤ 0.2
TFRM | ≤ 0.2
MYPF | ≤ 0.2
EAVR | ≤ 0.2
PVAE | ≤ 0.2
QTQP | ≤ 0.2
QTQN | ≤ 0.2
QTES | 0.317
QTWS | 0.444
QMCD | ≤ 0.2
QTWN | ≤ 0.2
QMCP | ≤ 0.2
QMCS | 0.38

Variant | one-hybrid fitness for binding NBS DNA
QTWP | ≤ 0.2
QTRS | 0.811
NTRS | ≤ 0.2
QTQS | 0.504
MSSN | ≤ 0.2
FFKL | ≤ 0.2
LPTN | ≤ 0.2
HFHL | ≤ 0.2
QSEF | ≤ 0.2
TASS | ≤ 0.2
DAGG | ≤ 0.2
DEKT | ≤ 0.2
QPCS | ≤ 0.2
QCCS | 0.393
QTLS | 0.426
QTLD | ≤ 0.2
QSCS | 0.296
QTLP | ≤ 0.2
ERTA | ≤ 0.2
TLTL | ≤ 0.2
EMRG | ≤ 0.2
RMNP | ≤ 0.2
RLND | ≤ 0.2
RLNS | 0.493

Variant | one-hybrid fitness for binding NBS DNA
RLDS | ≤ 0.2
RSDS | ≤ 0.2
RFNS | 0.331
RSND | ≤ 0.2
RPNS | ≤ 0.2
RMNS | 0.481
RCNS | 0.557
RMDS | ≤ 0.2
RSNS | 0.508
PYGH | ≤ 0.2
TCDT | ≤ 0.2
SICL | ≤ 0.2
ITNT | ≤ 0.2
QLLN | ≤ 0.2
QSKD | 0.203
QSKR | 0.979
QEKR | 0.285
QDKR | 0.32
QCKR | 1.08
QPKR | 0.405
QSKP | 0.229
QGKR | 0.358
QPKP | ≤ 0.2
QLKR | 0.932

Variant | one-hybrid fitness for binding NBS DNA
QLKM | 0.318
QLVR | 0.34
AWRM | ≤ 0.2
VLCG | ≤ 0.2
GDPR | ≤ 0.2
GMNC | ≤ 0.2
GYHN | ≤ 0.2
GMFV | ≤ 0.2
GDMV | ≤ 0.2
PAFV | ≤ 0.2
GFQR | ≤ 0.2
KNLN | ≤ 0.2
QAKR | 0.982
QIIR | ≤ 0.2
QIVR | 0.271
QIKR | 0.853
QAKG | 0.313
QAVR | 0.358
SPHS | ≤ 0.2
GILL | ≤ 0.2
CSWG | ≤ 0.2
VYLS | ≤ 0.2
RVCD | ≤ 0.2
RVCP | ≤ 0.2

Variant | one-hybrid fitness for binding NBS DNA
RVCN | ≤ 0.2
RVCH | ≤ 0.2
RVRN | ≤ 0.2
RVCS | 0.444
RVCT | 0.433
RVYS | 0.351
RVCM | ≤ 0.2
RVCY | ≤ 0.2
RVRS | 0.577
RVCR | 0.436
TIPT | ≤ 0.2
LYLM | ≤ 0.2
HSTN | ≤ 0.2
QCVS | 0.381
QRKP | 0.404
QSVS | 0.228
NRKS | ≤ 0.2
DRKS | ≤ 0.2
QPVS | 0.202
QRKS | 0.778
QRVS | 0.561
ANSS | ≤ 0.2
LCGR | ≤ 0.2
TETQ | ≤ 0.2

Variant | one-hybrid fitness for binding NBS DNA
TNPC | ≤ 0.2
YPLP | ≤ 0.2
YFGS | ≤ 0.2
QNIT | ≤ 0.2
ATQS | ≤ 0.2
NPLV | ≤ 0.2
WWKR | 0.203
QRKN | 0.573
QRPH | ≤ 0.2
QCKD | 0.337
QRKH | 0.766
QPKH | ≤ 0.2
QRKD | 0.377
QRVP | ≤ 0.2
QRVH | 0.387
QRVN | 0.259
QRVD | ≤ 0.2
EGSD | ≤ 0.2
